Laboratory results reported in publication PMC4336329 (PLoS ONE, 2015).
The campaign covered roughly 310,000 compounds. About 14,000 (4.5%) showed an effect of 50% or more. The effect is printed as a negative number. The entries come from a sample that favours strong results as a whole.

Molecular target: human ether-à-go-go-related gene (hERG) potassium channel (human, UniProt Q12809)
Experiment: primary screen, population patch clamp on CHO cells stably expressing hERG; higher = less effect of the substance
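Note: peak tail current of the secondary pulse compared with the same well before compound.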

Chain of human ether-à-go-go-related gene (hERG) potassium channel (Q12809 whole entry, looked up): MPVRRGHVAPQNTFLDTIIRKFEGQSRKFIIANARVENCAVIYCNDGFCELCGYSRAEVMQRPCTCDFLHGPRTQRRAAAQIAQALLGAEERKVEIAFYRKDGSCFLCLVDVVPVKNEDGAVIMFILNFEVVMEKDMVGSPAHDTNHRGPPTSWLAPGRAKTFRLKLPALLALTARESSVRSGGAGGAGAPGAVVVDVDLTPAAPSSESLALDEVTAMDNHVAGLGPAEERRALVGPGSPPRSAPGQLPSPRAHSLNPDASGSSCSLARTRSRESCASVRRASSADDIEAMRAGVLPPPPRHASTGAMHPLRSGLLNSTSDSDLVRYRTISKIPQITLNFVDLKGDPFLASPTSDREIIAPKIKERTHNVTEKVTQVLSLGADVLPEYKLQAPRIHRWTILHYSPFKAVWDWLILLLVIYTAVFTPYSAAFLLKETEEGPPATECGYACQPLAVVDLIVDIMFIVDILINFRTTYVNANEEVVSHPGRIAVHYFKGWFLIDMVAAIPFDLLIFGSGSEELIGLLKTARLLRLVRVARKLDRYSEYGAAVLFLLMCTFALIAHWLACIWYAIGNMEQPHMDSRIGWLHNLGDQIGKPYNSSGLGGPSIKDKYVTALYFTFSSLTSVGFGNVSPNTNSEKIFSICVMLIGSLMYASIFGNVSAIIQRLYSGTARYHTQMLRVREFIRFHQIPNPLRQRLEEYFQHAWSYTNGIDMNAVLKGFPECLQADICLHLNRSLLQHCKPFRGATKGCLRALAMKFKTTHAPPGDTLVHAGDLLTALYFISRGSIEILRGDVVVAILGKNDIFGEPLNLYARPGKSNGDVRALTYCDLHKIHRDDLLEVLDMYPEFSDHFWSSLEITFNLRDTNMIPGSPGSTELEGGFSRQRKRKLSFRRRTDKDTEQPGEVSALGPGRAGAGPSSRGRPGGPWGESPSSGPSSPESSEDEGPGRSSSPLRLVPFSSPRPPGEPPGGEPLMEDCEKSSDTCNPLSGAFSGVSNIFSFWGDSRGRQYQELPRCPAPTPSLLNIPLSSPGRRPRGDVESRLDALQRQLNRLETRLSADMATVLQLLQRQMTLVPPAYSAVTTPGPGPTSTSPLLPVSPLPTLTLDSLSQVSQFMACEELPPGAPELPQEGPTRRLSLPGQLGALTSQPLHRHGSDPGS

SMILES | hERG current change (%, negative = inhibition) at 10uM [%]
O=C(c1cnc2sccn2c1=O)N1CCN(c2ccccc2Cl)CC1 | -2.33
CC(CC(=O)OCC(=O)NCc1ccc(Cl)cc1)c1ccccc1 (stereo not shown) | -7.65
CC(CCc1ccccc1)NC(C)C(O)c1ccc(O)cc1.Cl (stereo not shown) | -65.3
COc1ccc(C2SCC(=O)Nc3c2c(C)nn3-c2ccccc2)cc1 (stereo not shown) | -7.35
CN1CCN(CCN2CCn3c2nc2ccccc23)CC1.Cl | -7.38
CCOc1cc(CNCCN2CCOCC2)ccc1OCc1ccccc1Cl.Cl | -41.8
CS(=O)(=O)N(Cc1ccccc1)c1ccc(C(=O)Nc2ccc(C(N)=O)cc2)cc1 | 12.8
O=C(O)CCc1ccc(-c2ccc(F)cc2)n1NC(=O)c1ccco1 | 8.01
CC(Oc1ccccc1)C(=O)N(CCC1=CCCCC1)c1c(N)n(Cc2ccccc2)c(=O)[nH]c1=O (stereo not shown) | -48.6
COc1cccc(OC)c1OCCCCN1CCCCC1.O=C(O)C(=O)O | -2.55
O=C(COC(=O)CCNS(=O)(=O)c1ccc2c(c1)OCCO2)NC1CCCc2ccccc21 (stereo not shown) | -0.954
CCOCCCNCc1ccc(OCc2ccc(F)cc2)c(OC)c1.Cl | -33.6
C#CCOCCOCCOCCNc1nc(N2CCN(C(=O)[C@H](CCCC[NH3+])n3cc(CCCC)nn3)CC2)nc(N2CCN(C(=O)[C@H](CCCC[NH3+])n3cc(CCC(=O)O)nn3)CC2)n1.[Cl-] | 17.4
COC(=O)c1cc(S(=O)(=O)NCC2CCN(CCc3cccs3)CC2)c[nH]1 | -51.1
O=C(Nc1ccccc1)Nc1nc(-c2ccc(F)c(F)c2)cs1 | 16.3
O=C(Nc1ccc(F)cc1F)C1CCCN(c2ncnc3c2nc2n3CCCCC2)C1 (stereo not shown) | -62
COCCn1c(SCCOc2ccccc2)nc2ccccc2c1=O | -6.1
C[C@@H](C(=O)NCc1ccccc1)[C@H]1C[C@]1(C)[C@H](NC(=O)OCc1ccccc1)c1ccccc1 | -21.3
Cc1cc2oc(=O)cc(CN3CCN(S(=O)(=O)/C=C/c4ccccc4)CC3)c2cc1C | 1.24
Cc1ccc(S(=O)(=O)Nc2cccc(C(=O)NCC3CCCO3)c2)cc1F (stereo not shown) | 2.12
Cc1ccccc1CN1CCC(Oc2ccc(C(=O)N3CCCC3)cc2)CC1 | -13.7
Cc1nnc(NC(=O)CSc2nnc(CNC(=O)C34CC5CC(CC(C5)C3)C4)n2C2CCCCC2)s1 | 2.98
O=C(OCC1OC(n2ncc(=O)[nH]c2=O)C(OC(=O)c2ccccc2)C1OC(=O)c1ccccc1)c1ccccc1 (stereo not shown) | 14.6
Cn1c(SCC(=O)NC2CC2)nnc1-c1cccc(NC(=O)c2ccccc2F)c1 | -3.11
CC1Cc2nc(SCC(=O)NCc3ccco3)n(-c3ccccc3)c(=O)c2S1 (stereo not shown) | -33.5

SMILES | hERG current change (%, negative = inhibition) at 10uM [%]
COc1cc(OC)c(OC)cc1CCC(C)NCCC(c1ccccc1)c1ccccc1.Cl (stereo not shown) | -71.1
O=NN1CCN(c2ccncc2S(=O)(=O)N2CCCCC2)CC1 | 10.6
CSc1nncc(/C(C)=N\Nc2ccccc2)n1 | 9.18
COc1ccc2nc(C)cc(SCC(=O)N/N=C/c3c(OC)ccc4ccccc34)c2c1 | 12.8
CCCN(CC1CCCO1)C(=O)c1cc(COc2ccc(F)cc2F)on1 (stereo not shown) | -15
NC(=O)CSc1nc(-c2ccccc2)nc2c1CCCC2 | 5.92
O=C1C2C3C=CC(C3)C2C(=O)N1c1ccc(N2CCN(c3ccccn3)CC2)c([N+](=O)[O-])c1 (stereo not shown) | -18.6
O=C(CSc1nnc2ccc(-c3cccnc3)nn12)Nc1ccc(F)cc1 | -63
CCC(=O)c1ccc(N2CCCCCC2)c(F)c1 | 4.04
c1ccc(CNCc2ccc3c(c2)OCO3)nc1 | 11.2
O=C(CCOc1ccccc1)N1CCN(S(=O)(=O)c2cccs2)CC1 | -9.15
CCN(CC)CCN1CCn2c3c(c4cc(C)ccc42)CCCC31.Cl (stereo not shown) | -76.3
O=C1N/C(=N\N=C\c2ccco2)SC1Cc1ccc(F)cc1 (stereo not shown) | 14
Cc1nnc2ccc(-c3cccc(NC(=O)c4ccc(Br)o4)c3)nn12 | -75.8
O=C(O)C1OC(C(=O)O)C2C1C(F)(F)C2(F)F (stereo not shown) | 14.3
CCn1c(SCC(=O)NCc2ccc3c(c2)OCO3)nnc1-c1cccs1 | -23.1
COc1ccc(-c2cc(C(=O)NCC3CCCO3)c3ccccc3n2)cc1 (stereo not shown) | -10.7
Cc1ccc(C(=O)COC(=O)c2nc3nccc(C)n3n2)c(C)c1 | -7.14
Cl.OC(COCc1ccc(Cl)cc1)CN1CCCCC1 (stereo not shown) | -35.8
CC(C)N(CCc1ccncc1)C(=S)Nc1ccc(F)c(Cl)c1 | -71.7
COc1ccccc1CNS(=O)(=O)c1cc2c3c(c1)CCN3C(=O)CC2 | -4.02
COCCN1CCN(C(=O)c2ccc3oc(CCc4ccccc4)nc3c2)CC1 | -30.1
Cc1ccc(C)c(N2CCN(C(=O)CN(C)S(=O)(=O)c3ccc4c(c3)CCC(=O)N4)CC2)c1 | -41.5
COc1ccc(-c2cc(=NC(CC(C)C)C(=O)O)c3cc(C)ccc3o2)cc1 (stereo not shown) | -56.5
Nc1ncnc(Nc2cccc(C(F)(F)F)c2)n1 | -5.45

SMILES | hERG current change (%, negative = inhibition) at 10uM [%]
CCN(CC)S(=O)(=O)c1cccc(NC(=O)c2cncc(Br)c2)c1 | -69.9
Cc1cc(C)n(-c2nnc(C)n2NC(=O)c2cccc(Cl)c2)n1 | 11.1
COc1ccc(OCC(=O)OCC(=O)NCc2ccco2)cc1 | -4.81
CCNS(=O)(=O)c1ccc(NC(=S)N2CCc3ccccc32)cc1 | 22.9
Cc1cc(N/N=C/c2c(O)ccc3ccccc23)nc(-c2ccccc2O)n1 | -3.98
CN(C)C(=O)CCC(=O)N1CCCC(N2CCN(c3cccc(C(F)(F)F)c3)CC2)C1 (stereo not shown) | -12.3
Cc1ccc(C(=O)N[C@H](C(=O)Nc2sccc2C(N)=O)C(C)C)cc1 | 5.47
COc1cc(NC(=O)NCC2CCN(Cc3ccccc3Cl)CC2)cc(OC)c1OC | 3.03
COCc1ccc(CN2CCC(N3CCC(C(=O)N4CCCC4)CC3)CC2)o1 | 8.86
O=C(CCN1C(=O)c2ccccc2C1=O)N1CCN(C(=O)c2ccccc2)CC1 | 0.00878
CC1CCCN(CCCCOc2cccc(Br)c2)C1.O=C(O)C(=O)O (stereo not shown) | -69
COc1ccc(-n2c(Cc3cccn3C)nnc2SCC(=O)Nc2cc(C)cc(C)c2)cc1 | -52.4
CC(=O)C1=C(O)C(=O)N(c2ccc(Br)cn2)C1c1ccccc1F (stereo not shown) | 10.6
COc1ccc(S(=O)(=O)N2CCC(n3cnc4cc(C(F)(F)F)ccc43)CC2)cc1 | -73.1
COC(=O)c1c(NC(=O)C(=O)N2CCOCC2)sc2c1CCCC2 | 7.47
CCCCOc1ccc(CSC(=N)N)cc1[N+](=O)[O-].Cl | -64.1
CCOc1ccc(NC(=O)CSc2nc(=O)n(CCN3CCOCC3)c3c2CCCC3)cc1 | -28.1
COc1ccc(NC(=O)CNS(=O)(=O)c2ccc(Cl)cc2)cc1 | 3.79
C=CCn1c(N/N=C/c2ccc(O)cc2)nc2ccccc2c1=O | -17.9
Fc1ccc(CN2CCCCCCC2)cc1F | -24
Cc1cc(Cl)nc(-n2nc(C)cc2C)n1 | 2.6
COc1ccc(CCNC(=O)c2cc(-c3ccccn3)nc3c(Cl)cccc23)cc1OC | 10.5
CCOC(=O)C1(CCOc2ccccc2)CCN(Cc2cc(OC)c(O)c(OC)c2)CC1 | -77.6
CC(=O)Nc1ccc(NC(=O)C(C)OC(=O)c2cccc(S(=O)(=O)N3CCCC3)c2)cc1 (stereo not shown) | 10.4
CCCCCCCNC(=O)C1(CC2CC(c3ccccc3)=NO2)CCNCC1 (stereo not shown) | -58.8

SMILES | hERG current change (%, negative = inhibition) at 10uM [%]
COCC1CCCN(Cc2nc(C(c3ccccc3)c3ccccc3)no2)C1 (stereo not shown) | -19.6
O=C(CSc1ccccn1)Nc1ccc2c(c1)OCCO2 | 8.07
COC1=CC(=O)C(O)=C(CCCCCCC/C=C/CCCCCCCC2=C(O)C(=O)C=C(OC)C2=O)C1=O | -3
O=C(CN1C(=O)c2ccc([N+](=O)[O-])cc2C1=O)NC1CCCCCC1 | 1.09
CCN(CC)CCn1c2c(c(SCC(=O)Nc3cc(C)cc(C)c3)nc1=O)CCC2 | -62.1
CCC1CCc2sc(C(=O)N3CCCN(C)CC3)cc2C1 (stereo not shown) | -12.9
CCC1CCC2(CC1)NC(CO)(CO)CO2 (stereo not shown) | 8.52
O=S(=O)(NCc1ccccc1)c1ccc(-n2cccn2)cc1 | -16.6
CCOC(=O)C1(Cc2ccccc2C)CCCN(C(=O)CN2CCCCC2=O)C1 (stereo not shown) | 14.8
C=C1CC(C)OC(c2ccccc2OCC(O)CN2CCCCC2)C1 (stereo not shown) | -72.4
CC(=O)c1ccc(N2CCN(C(=O)c3ccco3)CC2)c(F)c1 | -25.2
CCCNC(=O)OCc1cccnc1Sc1ccc(C)cc1 | -30
COc1cc(/C=C/C(=O)OCC(=O)NCc2ccco2)ccc1OC(F)F | 6.87
O=C(C[n+]1cccc(C(=O)Nc2ccccc2)c1)c1ccc([N+](=O)[O-])cc1.[Br-] | -73.1
COCCNc1c2c(c(C#N)c3nc4ccccc4n13)CCCC2 | -44.1
Cc1c(N2C(=O)/C(=C\C3CC=CCC3)SC2=S)c(=O)n(-c2ccccc2)n1C (stereo not shown) | -6.68
COC(=O)[C@@H](NC(=O)N(C1CCCCC1)C1CCCCC1)C(C)C | -7.86
O=C(NNC(=O)C1CCN(Cc2ccccc2)CC1)c1cccc(Cl)c1 | -14
COc1ccc(-c2noc(CCCC(=O)Nc3cccnc3)n2)cc1OC | -6.97
Cc1cccn2c(=O)c3cc(C(=O)NCCc4ccccc4)c(=N)n(CCCn4ccnc4)c3nc12 | -74.4
CC(C)c1onc(C(=O)N2C(C)CCCC2C)c1[N+](=O)[O-] (stereo not shown) | 18.8
CCCCNC(=O)NS(=O)(=O)c1cnccc1Sc1ccc(Cl)cc1 | 12.1
Cc1nn(C)c(C)c1CNC(=O)Nc1cccc(Cl)c1C | 1.35
CC1(C)CC(=O)c2c(Cc3ccccc3)noc2C1 | 12.1
CCc1ccc(-c2csc3[n+]2CCN3C(C)=O)cc1.[Br-] | -29.1
